Compound activity deposited in PubChem BioAssay by National Center for Advancing Translational Sciences (NCATS).
An excerpt weighted towards active compounds, which were near 12% of everything screened.
JMJD2A Tudor inh: qHTS Assay for Inhibitors of JMJD2A-Tudor Domain; AlphaScreen JMJD2A-Tudor / H3K4me3 peptide binding; Potency, µM (doses to about 114 µM), for inactives: at the top dose activity change, negative = inhibition, hits mostly inhibitors; 390,000 compounds, 4.4% hits; AID 504339, 2011; further: on the % scale 0 is the no-effect control and ±100 the full control effect; nearly all actives have a fitted effect of over 50% in size
G9a block: qHTS Assay for Inhibitors of Histone Lysine Methyltransferase G9a; Histone-lysine N-methyltransferase EHMT2 (Homo sapiens), Q96KQ7; G9a H3K9 monomethylation, AlphaScreen, 2 h; Potency, µM (titrated, usually from 102 µM), without a hit: at the highest dose activity, negative = inhibition, usual class: inhibitors; 350,000 compounds, 8.8% hits; AID 504332, 2011; further: on the % scale 0 is the no-effect control and ±100 the full control effect; nearly all actives have a fitted effect of over 75% in size
Target sequence (Q96KQ7 913-1193 limits assumed): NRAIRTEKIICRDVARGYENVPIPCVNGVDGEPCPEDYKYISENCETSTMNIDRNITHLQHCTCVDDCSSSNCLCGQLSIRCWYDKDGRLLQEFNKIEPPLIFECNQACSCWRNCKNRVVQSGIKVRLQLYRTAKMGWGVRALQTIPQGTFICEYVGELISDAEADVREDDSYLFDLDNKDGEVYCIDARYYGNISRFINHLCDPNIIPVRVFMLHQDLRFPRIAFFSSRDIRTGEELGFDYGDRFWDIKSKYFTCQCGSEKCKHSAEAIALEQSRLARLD
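Readings reflect AlphaScreen signal from monomethyl-H3K9 antibody detection. HMT at 20 nM; substrate b-H3K9 500 nM; cofactor SAM 20 uM; 2 h RT reaction; compounds tested as titrations in qHTS with 15 min preincubation.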
BAZ2B inh: qHTS Assay for Inhibitors of BAZ2B | Bromodomain adjacent to zinc finger domain protein 2B (Homo sapiens), Q9UIF8 | Potency, µM (series often up to 114 µM), for inactives: top-dose activity change, negative = inhibition, hits mostly inhibitors | 360,000 compounds, 4.4% hits | AlphaScreen BAZ2B-H3K14Ac peptide displacement; further: on the % scale 0 is the no-effect control and ±100 the full control effect; nearly all actives have a fitted effect of over 60% in size
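BAZ2B (50 nM) with biotin-H3(5-23)K14Ac peptide (50 nM) in PBS pH 7.4, 0.01% Tween-20, preformed 30 min, then compound 30 min at room temperature; top concentration 110uM. AlphaScreen streptavidin donor/nickel chelate acceptor beads (10 ug/mL final), 20 min dark, signal read.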
HP1b binding inh: HTS for Inhibitors of HP1-beta Chromodomain Interactions with Methylated Histone Tails | AID 540317, 2011 | Potency, µM (titrated, usually from 114 µM), for the others: top-dose activity change, negative = inhibition, actives largely listed as inhibitors | Chromobox protein homolog 1 (Homo sapiens), P83916 | AlphaScreen HP1-beta / biotin-H3K9me3 peptide binding | 390,000 compounds, 0.56% hits; further: nearly all actives have a fitted effect of over 70% in size
Target sequence (P83916 whole entry, looked up): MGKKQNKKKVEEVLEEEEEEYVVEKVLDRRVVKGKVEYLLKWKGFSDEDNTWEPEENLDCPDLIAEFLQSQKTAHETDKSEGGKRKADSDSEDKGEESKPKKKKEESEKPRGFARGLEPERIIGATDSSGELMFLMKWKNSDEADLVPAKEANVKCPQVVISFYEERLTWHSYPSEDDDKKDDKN
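HP1-beta protein (50 nM final) preincubated 30 min at room temperature with biotinylated H3(1-18)K9me3 peptide (50 nM) in PBS pH 7.4, 0.01% Tween-20, then compound added for 30 min. AlphaScreen streptavidin donor/nickel chelate acceptor beads (10 ug/mL final), 30 min dark, luminescence read.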
PLK1 PBD block: qHTS for Inhibitors of PLK1-PDB (polo-like kinase 1 - polo-box domain): Primary Screen; Serine/threonine-protein kinase PLK1 (Homo sapiens), P53350; Potency, µM, for inactives: max response, negative = inhibition, hits mostly inhibitors; 360,000 compounds, 2.8% hits; Plk1 PBD binding of FITC phosphopeptide, fluorescence polarization; further: series mostly up to about 57 µM; on the % scale 0 is the no-effect control and ±100 the full control effect; nearly all actives have a fitted effect of over 65% in size
Sfp inh: qHTS Assay for Inhibitors of Bacillus subtilis Sfp phosphopantetheinyl transferase (PPTase); Potency, µM, for the others: largest response in the series, negative = inhibition, actives largely listed as inhibitors; 310,000 compounds, 3.5% hits; AID 1490, 2009; Biochemical Sfp PPTase activity, qHTS;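 further: the enzyme is Sfp with the accession as filed and its product quenches rhodamine fluorescence; 0% = enzyme reaction without inhibitor and -100% = no enzyme wells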
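Fluorescence-quenching assay with 15 nM Sfp, 5 uM rhodamine-CoA and 12.5 uM BHQ-2-labelled ybbR peptide in pH 7.6 Hepes/MgCl2 buffer. Enzyme was pre-incubated with compound for 15 min at room temperature. Rate was taken from the 30-min fluorescence change (525/598 nm).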
* marks the source's active call; other numbers are inactive results; [ ] = dose if it differs, or a comment. The call rests on the fitted dose curve; in most records, active means well fitted curve in the direction sought with a large enough effect; inconclusive means small, poorly fitted or top-dose-only effect, or another doubt; inactive means no such curve, though single readings can be large; an effect the other way counts as inactive or inconclusive. Potency means the concentration at half of the fitted maximal effect.

`CC(OC(=O)c1ccc2c(c1)OCO2)C(=O)NC1CCCCC1C` (stereo not drawn) gave JMJD2A Tudor inh 0.0%, G9a block 28.2µM*, BAZ2B inh -3.5%, HP1b binding inh 12.4% and PLK1 PBD block 2.3%.
`Clc1ccc(-c2ccc(CN3CCCCC3)o2)cc1` gave JMJD2A Tudor inh -30.6%, G9a block -15.1%, BAZ2B inh inconclusive, HP1b binding inh 11.2%, PLK1 PBD block -17.1% and Sfp inh -9.6%.
`O=c1[nH]c(=S)[nH]c2c1C(c1ccc(F)cc1)OC(CCc1ccccc1)C2` (stereo not drawn) gave PLK1 PBD block -3.6%.
Screening COc1ccc(Br)cc1CNC(=O)Nc1cccs1 returned JMJD2A Tudor inh -18.5%, G9a block inconclusive, BAZ2B inh -0.3%, HP1b binding inh 3.7%, PLK1 PBD block -16.0% and Sfp inh 50.1µM*.
`CCN1C=C(Cc2ccccc2C)C2=C(C1)C(c1ccccc1C)C(C#N)=C(N)O2` (stereo not drawn) gave JMJD2A Tudor inh 56.2µM*, G9a block 14.1µM*, BAZ2B inh 44.7µM*, HP1b binding inh inconclusive, PLK1 PBD block -4.6% and Sfp inh -26.5%.
Screening S=c1[nH]ccn1-c1cccc(Cl)c1Cl returned JMJD2A Tudor inh 15.8µM*, G9a block 5.62µM*, BAZ2B inh -6.9%, HP1b binding inh 44.6%, PLK1 PBD block -12.2% and Sfp inh -20.0%.
Cc1ccc(NC(=O)CN(C)C(=O)c2cccc(-n3cccc3)c2)cc1 was read as JMJD2A Tudor inh inconclusive, G9a block 25.1µM*, BAZ2B inh 11.2µM*, HP1b binding inh 20µM* and PLK1 PBD block inconclusive.
For O=C(Nc1nccs1)c1ncc(Cl)c(Cl)c1Cl the results were JMJD2A Tudor inh -7.0%, G9a block 44.7µM*, BAZ2B inh 5.1%, HP1b binding inh 28.0%, PLK1 PBD block -12.4% and Sfp inh -5.5%.
For CC(=O)/C(=N/Nc1ccccc1)Sc1nnc(C(O)c2ccccc2)n1-c1ccccc1 (stereo not drawn) the results were JMJD2A Tudor inh -24.1%, G9a block 44.7µM*, BAZ2B inh inconclusive, HP1b binding inh 23.5%, PLK1 PBD block 0.0% and Sfp inh -10.6%.
CCC(C)C(NC(N)=O)C(=O)Nc1ccc(C)c(Cl)c1 (stereo not drawn) was read as JMJD2A Tudor inh -10.0%, G9a block 8.91µM*, BAZ2B inh -11.3%, HP1b binding inh 40.0%, PLK1 PBD block -8.5% and Sfp inh -14.1%.
`O=C(NC1CC1)c1ccc2c(Cl)c3c(nc2c1)CCCC3` gave JMJD2A Tudor inh -12.7%, G9a block inconclusive, BAZ2B inh 2.6%, HP1b binding inh 41.2%, PLK1 PBD block -5.7% and Sfp inh 8.2%.
For COc1cc(/C=C/C(=O)O)ccc1OCc1ccccc1C#N the results were JMJD2A Tudor inh -3.5%, G9a block -4.6%[59 µM], BAZ2B inh 6.8%, HP1b binding inh 12.3%, PLK1 PBD block -7.2% and Sfp inh -17.9%.
`CCc1nn2c(=O)cc(COC(=O)c3cccc(NC(=O)COc4ccccc4)c3)nc2s1` gave JMJD2A Tudor inh -4.6%, G9a block 20.4%[59 µM], BAZ2B inh -3.8% and HP1b binding inh 38.2%.
Screening NC(N)=NN=C(c1ccc(F)cc1)c1ccc(C(F)(F)F)cc1 returned JMJD2A Tudor inh -16.0%, HP1b binding inh 21.7% and PLK1 PBD block 2.3%.
S=c1[nH]ccn1-c1ccccc1Cl was read as JMJD2A Tudor inh 22.4µM*, G9a block 15.8µM*, BAZ2B inh -13.3%, HP1b binding inh 31.6%, PLK1 PBD block -7.0% and Sfp inh 0.4%.
Cn1cc(Cl)c(C(=O)NC(=S)Nc2sc3c(c2C#N)CCCCC3)n1 was read as JMJD2A Tudor inh -32.3%, G9a block 21.2%[59 µM], BAZ2B inh -29.7%, HP1b binding inh -24.2%, PLK1 PBD block 11.9µM* and Sfp inh inconclusive.
COc1ccc(S(=O)(=O)c2c(N)n(Cc3ccco3)c3nc4ccccc4nc23)cc1 was read as JMJD2A Tudor inh -20.2%, G9a block 44.7µM*, BAZ2B inh -23.0%, HP1b binding inh 42.3%, PLK1 PBD block inconclusive and Sfp inh 56.2µM*.
`c1cncc(-c2nc3ccccn3c2Nc2ccc3c(c2)OCCO3)c1` gave JMJD2A Tudor inh inconclusive, G9a block inconclusive, BAZ2B inh inconclusive, HP1b binding inh -9.8%, PLK1 PBD block -14.3% and Sfp inh 14.2%.
For O=c1/c(=C\c2cccc(O)c2)sc2nc(-c3ccccc3)c(-c3ccccc3)n12 the results were JMJD2A Tudor inh -27.2%, G9a block inconclusive, BAZ2B inh 5.62µM*, HP1b binding inh 1.5%, PLK1 PBD block -0.8% and Sfp inh -20.3%.
`O=C(Nc1ccc(Br)cc1)c1ccc(F)c(S(=O)(=O)NC2CCCCCC2)c1` gave JMJD2A Tudor inh -22.6%, G9a block 4.3%[59 µM], BAZ2B inh -3.4% and HP1b binding inh 29.1%.
Screening COc1ccc(C(=O)N(Cc2ccccc2)Cc2ccccc2)c(O)c1 returned JMJD2A Tudor inh -12.2%.
Screening COCCn1c(=O)[nH]c2cc(C(=O)NCCN3CCN(c4ccc(OC)cc4)CC3)ccc2c1=O returned JMJD2A Tudor inh 18.1%[57.1 µM], G9a block 10µM*, BAZ2B inh -6.3%, HP1b binding inh 22.1%, PLK1 PBD block -4.0% and Sfp inh -11.8%.
CC1(C)C(=O)CC[C@@]2(C)C1CC(O)[C@@]1(C)C3=CC(=O)OC(c4ccoc4)[C@]3(C)CCC21 (stereo partly drawn) was read as G9a block -6.3%[2.33 µM] and Sfp inh 0.6%.
`CCCc1[nH]nc2c1C(c1ccc(OCCN3CCOCC3)c(OC)c1)C(C#N)=C(N)O2` (stereo not drawn) gave JMJD2A Tudor inh -7.0%, G9a block inconclusive, BAZ2B inh -5.9%, HP1b binding inh 27.5%, PLK1 PBD block -16.5% and Sfp inh -13.0%.
